Screens (PubChem)
This is a sample that favours compounds with a hit; in the whole collection about 4% have one here.
TRHR enhancer – allosteric enhancers of human TRH receptor; P34981; TRHR cells, fluo-8 calcium fluorescence, EC20 TRH enhancement; enhancement, % at 2 µM; 360,000 compounds, 0.66% hits; AID 493056; in the data active means enhancement above about 30%
Target sequence (P34981 whole entry, looked up): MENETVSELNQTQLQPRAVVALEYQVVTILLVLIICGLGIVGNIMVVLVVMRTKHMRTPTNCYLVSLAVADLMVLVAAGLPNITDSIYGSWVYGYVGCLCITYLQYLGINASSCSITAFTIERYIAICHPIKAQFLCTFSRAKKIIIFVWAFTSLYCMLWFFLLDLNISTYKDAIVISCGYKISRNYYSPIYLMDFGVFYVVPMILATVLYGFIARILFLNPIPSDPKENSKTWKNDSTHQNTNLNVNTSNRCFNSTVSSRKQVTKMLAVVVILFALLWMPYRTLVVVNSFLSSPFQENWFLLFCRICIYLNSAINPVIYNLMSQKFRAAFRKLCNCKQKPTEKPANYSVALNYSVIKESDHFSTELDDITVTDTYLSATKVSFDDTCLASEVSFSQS
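TRHR-expressing cells loaded with fluo-8 calcium dye were read kinetically (ex 480/em 530) during compound addition, then stimulated with an EC20 of TRH (10 nM final). Enhancement of the Gq-mediated intracellular calcium response was scored.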
TRHR ag – agonists of human TRH receptor | P34981 | AID 493084 | activation, % at 2 µM | TRHR cells, calcium flux fluo-8, FDSS agonist mode | 360,000 compounds, 0.18% hits
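Read-out: compound-evoked intracellular calcium rise in TRHR cells, fluo-8 dye, kinetic FDSS fluorescence at 1 s/cycle following a 10-cycle baseline. Cells cultured overnight before dye loading (30 min–1.5 h, RT).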
Glioma ERSR ind – ER stress response induction in glioma; U87-MG GRP78 promoter luciferase reporter, 16 h; Potency, µM, usual class: activators; 420,000 compounds, 0.02% hits; active means well fitted activation curve with a large enough effect; further: series mostly up to about 76 µM; nearly all actives have a fitted effect of over 35% in size
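Stably transfected U87-MG human glioma cells carrying a GRP78-based luminescent sensor were seeded at 1000 cells/well, pin-dosed with compounds and incubated 16 h. Luciferase reagent was then added, and end-point luminescence was read after 10 min at room temperature.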
D1 PAM – human D1 dopamine receptor positive modulation | 360,000 compounds, 0.036% hits | P21728 | HEK293 TREx D1 cells, calcium flux, dopamine EC20 potentiation | AID 504651 | potentiation, % at 10 µM; in the data active means potentiation above about 30%
D1 ag – activates the human D1 dopamine receptor. P21728. HEK293 T-REx D1 cells, calcium flux, agonist mode. activation, % at 2 µM. 360,000 compounds, 1% hits. AID 504660
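Agonism was scored from calcium flux recorded over 180 s (1 read/s) after pintool compound addition, following a 10-cycle baseline. Cells were inducible force-coupled HEK293 TREx D1, plated overnight at 30 C and loaded with no-wash calcium dye.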
D1 antag – blocks dopamine activation of the human D1 receptor. activity change, negative = inhibition, % at 10 µM. AID 504652. HEK293 TREx D1 cells, calcium flux, dopamine EC80; stronger effect = lower value. 360,000 compounds, 3.2% hits. P21728; in the data active means activity change below about -30%
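HEK293 T-REx cells expressing inducible, force-coupled D1 receptor; no-wash Ca dye, 30–90 min RT. Cmpd → 180 s read at 1 Hz → EC80 DA → 180 s read.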
Each line names hits and unclear results; the compound was inactive in the other large screens; ! = not active in a repeat. Unless noted, no stated cut-off is given here; in the data, active means activation above about 30%; inactive means the rest.

COc1cccc(NC(=O)CN(C)C(=O)c2ccc(-n3cncn3)c([N+](=O)[O-])c2)c1	none
Cc1ccc(Cl)cc1N1CCN(C(=O)c2cc3ccc4cccnc4c3[nH]2)CC1	TRHR enhancer 30
O=C(COc1ccc2ccccc2c1)N[C@@H](C(=O)O)c1ccc(O)cc1	none
O=C(O)CCCC(=O)Nc1ccc(Br)cc1	none
COc1ccc(/C=C/C(=O)Nc2cc(C)nn2-c2nc3ccccc3[nH]2)cc1	D1 antag -41
O=C(COC(=O)CNC(=O)c1ccc(Cl)cc1Cl)NNC(=O)c1ccccc1	none
Cc1ccc(-c2[nH]ncc2CNCCc2cnn(-c3ccccc3)c2)cc1C	D1 ag 34.1
Cc1ccc(S(=O)(=O)NC(=O)Nc2cc(C(C)(C)C)on2)cc1	D1 antag -37.3
CC1CCCC(N2C(=O)NC(NC(=O)c3ccco3)(C(F)(F)F)C2=O)C1C (configuration not stated)	none
CC(C)c1ccc(NC(=S)NC2CCN(Cc3ccccc3)CC2)cc1	D1 ag 36
COc1ccc(/C(C)=N/NC(=O)c2cc(-c3cccnc3)nc3ccccc23)cc1	none
CSc1nnc2c3ccccc3n(CCc3ccccc3)c2n1	none
CC1=CC(c2ccccc2)n2nnnc2N1 (configuration not stated)	D1 antag -35
CC(CCN1CCOCC1)c1ccccc1 (configuration not stated)	none
COc1ccc(-c2ccc(SCC(=O)N3CCOCC3)nn2)cc1	D1 antag -31
COc1ccc(C2(C(=O)NCCN3CCOCC3)CCOCC2)cc1	none
Cc1ccc(-n2c3c(c(=O)[nH]c2=O)C(NC(=O)C(C)(C)C)(C(F)(F)F)C(=O)N3)cc1 (configuration not stated)	D1 antag -74
Cc1ccn2c(CN(C)CCn3nc(C)cc3C)c(C(=O)N3CCCCCC3)nc2c1	D1 antag -35.9
CC(NC(=O)c1ccc(=O)oc1)c1ccccc1 (configuration not stated)	Glioma ERSR ind inconclusive, D1 antag -34
Cc1oc(C)c2c(=O)ccc3c(c12)OC(N)=C(C#N)C3c1ccc(F)cc1 (configuration not stated)	D1 ag 37
Cc1cccc(Nc2nc(N)nc(CSc3nccc(C)n3)n2)c1	none
C[C@H]1COC(=O)[C@@H](Cc2ccc(F)cc2)C/C=C\C[C@H](CC(=O)NCCO)C(=O)N1	none (no result: TRHR enhancer, TRHR ag, D1 PAM, D1 ag, D1 antag)
Cc1c(O)ccc(-c2[nH]ncc2-c2nc3ccccc3s2)c1O	D1 antag -43
COCCn1c(SCC(=O)c2ccccc2)nc2ccccc2c1=O	none
Cc1ccc(Cl)cc1N1CCN(C(=O)Cn2ncc3c4ccccc4n(C)c3c2=O)CC1	D1 antag -33
O=C(CSc1nnnn1-c1ccccc1)CC(=O)Nc1ccc(Cl)cc1	D1 antag -34
COc1cccc(-n2c(CN3CCN(Cc4ccccc4)CC3)nc3ccc([N+](=O)[O-])cc3c2=O)c1	none (no result: Glioma ERSR ind)
O=C(NCCCN1CCOCC1)c1c(O)c2cc(Br)cc(Br)c2[nH]c1=O	D1 antag -36
O=S(=O)(Nc1cccnc1)c1ccc(Cl)c(C(F)(F)F)c1	D1 antag -37.7
COc1ccccc1NS(=O)(=O)c1cccc(C(=O)NCC(c2cccs2)N(C)C)c1 (configuration not stated)	none (no result: TRHR enhancer, TRHR ag, D1 PAM, D1 ag, D1 antag)
O=[N+]([O-])c1cccnc1N1CCN(Cc2ccc3c(c2)OCO3)CC1	D1 antag -37
CN(C)S(=O)(=O)c1ccc2c(c1)c(=O)c(C(=O)N1CCOCC1)cn2C	none
COC(=O)c1cc2c(=O)c3ccccc3oc2nc1C	none
CC(C)CC(=O)Nc1nnc(S(=O)(=O)Nc2ccccc2)s1	none
COCCNC(=O)Cn1nc(C)c2c(C)n(-c3ccc(C)cc3)nc2c1=O	none
NC(N)=Nc1nc(C2COc3ccccc3O2)cs1 (configuration not stated)	D1 antag -31
Cc1cc(C(=O)NN=C2CCCCC2)c2ccccc2n1	D1 antag -88.7
CC(NC(=O)CCC(=O)NC(C)c1ccccc1)c1ccccc1 (configuration not stated)	none
O=C(CCCC(=O)OCC(=O)c1cccs1)Nc1ccc(Oc2ccccc2)cc1	D1 antag -42
COc1ccc([C@H]2CC(=O)C=C(c3ccccc3)C2)cc1	none
CC1=CC(c2ccccc2)n2nc(N3C(=O)c4ccccc4C3=O)nc2N1 (configuration not stated)	none
COCCCNC(=O)c1ccc2nc(CCc3ccccc3)oc2c1	none
CCOC(=O)c1c(-c2ccc(Br)cc2)csc1NC(=O)c1ccc(F)cc1	none
Cc1cccc(CC(=O)NC2CCN(C)CC2)c1	TRHR enhancer 40
COc1ccc(CCN2CC(C(=O)OCC(=O)N(C)Cc3ccccc3)CC2=O)cc1OC (configuration not stated)	D1 antag -34.6
CCCC(=O)Nc1ccc(NCc2ccc(C)s2)cc1	none
CCOc1ccc(-n2c(C)nc3cc(C(=O)NCCN4CCOCC4)ccc32)cc1	none
O=C(COc1ccc(Br)cc1CNC1CCCC1)Nc1ccccc1	D1 ag 34
COc1ccc(CNC(=O)c2ccc3nc(CCc4ccccc4)oc3c2)c(OC)c1	D1 antag -42
CCC(=O)Nc1ccccc1-c1nc2ccccc2n(C(C)C(=O)Nc2ccc(OC)cc2)c1=O (configuration not stated)	D1 antag -31
COc1ccc(NC(=O)c2cccc(N3C(=O)C4CC=C(C)CC4C3=O)c2)c(OC)c1 (configuration not stated)	D1 antag -51.1
O=C(CCCN1C(=O)c2ccccc2C1=O)N1CCOCC1	TRHR enhancer 33
COc1ccc(-c2nc(CNS(=O)(=O)c3ccc(C)cc3)cs2)cc1	none (no result: Glioma ERSR ind)
CC(=O)NC(Cc1cccc(C)c1)C(=O)NC1CCN(S(=O)(=O)c2ccccc2)CC1 (configuration not stated)	D1 antag -36
CNC(=S)N1N=C(c2ccc(Br)cc2)CC1c1ccc(OC)cc1 (configuration not stated)	none
COc1ccc(-n2c(=O)c(-c3ccccc3)nc3cncnc32)cc1	none (no result: TRHR enhancer, TRHR ag, D1 PAM, D1 ag, D1 antag)
Cc1ccc(C2=NN(C(=O)CN3C(=O)c4ccccc4S3(=O)=O)C(c3ccco3)C2)cc1 (configuration not stated)	D1 antag -76.4
CC(C)N=C1NN=C(c2ccc(F)cc2)CS1	none
CC(NC(=O)Nc1ccc(Cl)cc1)C(c1cccs1)N1CCOCC1 (configuration not stated)	none
